Experiment [1] addresses T1, Ephrin type-B receptor 1 (Homo sapiens) (UniProt P54762).
T1 sequence (whole entry): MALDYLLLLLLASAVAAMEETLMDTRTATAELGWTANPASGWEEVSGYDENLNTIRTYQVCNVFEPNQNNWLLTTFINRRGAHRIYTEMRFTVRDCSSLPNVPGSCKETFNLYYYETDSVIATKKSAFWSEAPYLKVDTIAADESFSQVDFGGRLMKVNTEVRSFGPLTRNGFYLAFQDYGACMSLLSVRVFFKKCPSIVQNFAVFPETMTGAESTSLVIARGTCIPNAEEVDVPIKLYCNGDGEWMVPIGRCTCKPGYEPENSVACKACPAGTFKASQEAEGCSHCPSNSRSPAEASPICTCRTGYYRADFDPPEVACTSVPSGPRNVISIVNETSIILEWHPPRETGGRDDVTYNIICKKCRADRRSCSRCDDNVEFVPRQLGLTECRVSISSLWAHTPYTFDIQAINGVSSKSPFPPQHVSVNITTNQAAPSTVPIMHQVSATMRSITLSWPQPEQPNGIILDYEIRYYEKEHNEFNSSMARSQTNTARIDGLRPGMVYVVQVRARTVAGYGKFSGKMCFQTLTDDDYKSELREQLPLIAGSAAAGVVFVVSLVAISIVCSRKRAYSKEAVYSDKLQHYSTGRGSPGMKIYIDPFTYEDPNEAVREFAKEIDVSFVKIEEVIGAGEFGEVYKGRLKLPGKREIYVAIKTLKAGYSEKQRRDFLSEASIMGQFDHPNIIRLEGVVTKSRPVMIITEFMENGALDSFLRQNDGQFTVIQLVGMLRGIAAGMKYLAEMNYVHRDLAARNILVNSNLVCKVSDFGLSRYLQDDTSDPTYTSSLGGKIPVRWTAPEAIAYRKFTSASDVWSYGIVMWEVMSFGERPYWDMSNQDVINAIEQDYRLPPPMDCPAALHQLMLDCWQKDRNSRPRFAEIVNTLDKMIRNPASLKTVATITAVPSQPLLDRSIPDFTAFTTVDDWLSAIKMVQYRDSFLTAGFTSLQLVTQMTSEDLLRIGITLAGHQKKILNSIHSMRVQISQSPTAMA
To be noted: at 10 µM.

For experiment [2], the target named is T2, Ephrin type-B receptor 2 (Homo sapiens) (UniProt P29323).
T2 sequence (whole entry): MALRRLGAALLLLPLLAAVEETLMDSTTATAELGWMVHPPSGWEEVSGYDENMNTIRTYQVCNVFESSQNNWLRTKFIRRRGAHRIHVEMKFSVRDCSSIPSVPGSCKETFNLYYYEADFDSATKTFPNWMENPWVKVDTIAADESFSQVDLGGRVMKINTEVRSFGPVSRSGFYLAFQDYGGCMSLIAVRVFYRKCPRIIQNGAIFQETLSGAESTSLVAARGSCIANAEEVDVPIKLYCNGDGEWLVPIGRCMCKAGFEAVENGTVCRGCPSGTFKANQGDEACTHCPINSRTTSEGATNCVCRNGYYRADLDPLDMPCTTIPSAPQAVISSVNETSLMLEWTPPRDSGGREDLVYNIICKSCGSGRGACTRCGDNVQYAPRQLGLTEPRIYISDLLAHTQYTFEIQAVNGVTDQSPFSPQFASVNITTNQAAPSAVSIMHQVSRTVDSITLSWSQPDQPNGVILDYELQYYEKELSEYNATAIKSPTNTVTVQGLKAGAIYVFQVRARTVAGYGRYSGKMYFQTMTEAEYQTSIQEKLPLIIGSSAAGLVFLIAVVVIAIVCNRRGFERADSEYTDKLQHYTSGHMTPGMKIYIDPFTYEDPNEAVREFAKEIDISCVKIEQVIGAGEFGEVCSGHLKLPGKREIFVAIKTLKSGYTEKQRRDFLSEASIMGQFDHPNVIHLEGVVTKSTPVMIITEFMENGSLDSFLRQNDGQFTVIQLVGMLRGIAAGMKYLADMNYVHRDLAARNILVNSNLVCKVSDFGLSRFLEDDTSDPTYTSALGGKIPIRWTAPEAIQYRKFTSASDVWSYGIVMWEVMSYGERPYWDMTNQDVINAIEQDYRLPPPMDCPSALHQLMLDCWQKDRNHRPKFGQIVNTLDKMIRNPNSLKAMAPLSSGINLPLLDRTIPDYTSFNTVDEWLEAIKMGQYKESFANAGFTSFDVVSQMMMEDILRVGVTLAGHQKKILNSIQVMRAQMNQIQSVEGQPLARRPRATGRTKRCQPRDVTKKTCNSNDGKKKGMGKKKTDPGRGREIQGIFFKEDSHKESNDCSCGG
To be noted: at 1 µM.

Experiment [3] concerns the target T2, Ephrin type-B receptor 2 (Homo sapiens). The following applies: at 10 µM.
Experiment [4] concerns the target T3, Ephrin type-B receptor 3 (Homo sapiens) (UniProt P54753).
T3 sequence (whole entry): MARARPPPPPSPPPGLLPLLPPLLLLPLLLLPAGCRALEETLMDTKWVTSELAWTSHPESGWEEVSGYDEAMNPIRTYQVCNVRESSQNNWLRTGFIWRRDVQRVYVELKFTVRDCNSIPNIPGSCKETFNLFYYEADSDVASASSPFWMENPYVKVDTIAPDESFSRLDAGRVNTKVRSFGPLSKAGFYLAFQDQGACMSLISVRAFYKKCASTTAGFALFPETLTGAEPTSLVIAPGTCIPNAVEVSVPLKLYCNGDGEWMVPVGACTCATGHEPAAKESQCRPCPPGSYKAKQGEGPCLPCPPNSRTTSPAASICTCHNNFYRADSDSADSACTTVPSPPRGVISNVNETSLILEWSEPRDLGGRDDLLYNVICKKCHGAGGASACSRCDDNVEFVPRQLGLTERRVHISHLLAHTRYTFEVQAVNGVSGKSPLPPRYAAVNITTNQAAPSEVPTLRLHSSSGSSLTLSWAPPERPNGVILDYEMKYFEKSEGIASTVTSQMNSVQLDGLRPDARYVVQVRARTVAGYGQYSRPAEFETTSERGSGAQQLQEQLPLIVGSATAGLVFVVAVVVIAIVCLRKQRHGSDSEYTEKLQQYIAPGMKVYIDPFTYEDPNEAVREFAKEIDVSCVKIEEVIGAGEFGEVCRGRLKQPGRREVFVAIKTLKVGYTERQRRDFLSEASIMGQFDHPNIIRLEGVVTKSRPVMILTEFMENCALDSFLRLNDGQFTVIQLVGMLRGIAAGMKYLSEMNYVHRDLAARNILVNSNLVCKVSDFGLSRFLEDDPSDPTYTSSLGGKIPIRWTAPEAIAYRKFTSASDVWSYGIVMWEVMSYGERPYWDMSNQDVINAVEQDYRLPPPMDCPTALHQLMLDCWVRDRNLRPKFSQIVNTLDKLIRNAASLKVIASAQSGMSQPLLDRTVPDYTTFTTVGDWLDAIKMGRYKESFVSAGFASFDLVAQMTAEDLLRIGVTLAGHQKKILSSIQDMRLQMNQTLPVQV
The following applies: at 1 µM.

Experiment [5] has as its target T3, Ephrin type-B receptor 3 (Homo sapiens). To be noted: at 10 µM.
Experiment [6] addresses T4, Ephrin type-B receptor 4 (Homo sapiens) (UniProt P54760).
T4 sequence (whole entry): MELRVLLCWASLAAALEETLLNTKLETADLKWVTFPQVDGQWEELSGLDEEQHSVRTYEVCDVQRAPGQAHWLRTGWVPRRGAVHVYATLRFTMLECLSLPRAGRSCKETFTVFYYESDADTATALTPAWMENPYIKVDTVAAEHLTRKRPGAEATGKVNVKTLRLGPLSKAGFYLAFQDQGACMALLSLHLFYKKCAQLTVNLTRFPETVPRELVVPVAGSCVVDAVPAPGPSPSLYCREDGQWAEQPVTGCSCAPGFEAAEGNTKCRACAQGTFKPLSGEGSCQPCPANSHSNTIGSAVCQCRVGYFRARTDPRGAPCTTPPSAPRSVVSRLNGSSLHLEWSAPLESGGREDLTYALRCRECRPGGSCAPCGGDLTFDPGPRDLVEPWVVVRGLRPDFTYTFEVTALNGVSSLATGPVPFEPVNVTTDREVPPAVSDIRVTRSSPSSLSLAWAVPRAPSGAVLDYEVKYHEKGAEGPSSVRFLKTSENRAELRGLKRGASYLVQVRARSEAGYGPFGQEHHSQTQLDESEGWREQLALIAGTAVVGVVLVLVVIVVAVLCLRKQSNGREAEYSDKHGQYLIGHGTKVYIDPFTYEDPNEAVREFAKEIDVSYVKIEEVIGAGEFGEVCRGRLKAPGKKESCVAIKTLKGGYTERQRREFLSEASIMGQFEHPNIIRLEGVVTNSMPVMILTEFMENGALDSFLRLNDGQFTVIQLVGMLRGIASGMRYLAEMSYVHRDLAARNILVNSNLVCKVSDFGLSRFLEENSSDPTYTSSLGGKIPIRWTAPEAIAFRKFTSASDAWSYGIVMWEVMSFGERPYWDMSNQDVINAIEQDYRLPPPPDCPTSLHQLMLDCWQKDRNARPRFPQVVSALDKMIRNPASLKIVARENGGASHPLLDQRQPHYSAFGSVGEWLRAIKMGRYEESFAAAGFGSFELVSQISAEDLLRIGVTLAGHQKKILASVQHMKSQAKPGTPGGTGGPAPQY
The following applies: at 1 µM.

For experiment [7], the target named is T4, Ephrin type-B receptor 4 (Homo sapiens). The following applies: at 10 µM.
The target of experiment [8] is Receptor tyrosine-protein kinase erbB-4 (Homo sapiens) (UniProt Q15303). The following applies: at 1 µM.
Sequence of Receptor tyrosine-protein kinase erbB-4 (Homo sapiens) (Q15303 whole entry): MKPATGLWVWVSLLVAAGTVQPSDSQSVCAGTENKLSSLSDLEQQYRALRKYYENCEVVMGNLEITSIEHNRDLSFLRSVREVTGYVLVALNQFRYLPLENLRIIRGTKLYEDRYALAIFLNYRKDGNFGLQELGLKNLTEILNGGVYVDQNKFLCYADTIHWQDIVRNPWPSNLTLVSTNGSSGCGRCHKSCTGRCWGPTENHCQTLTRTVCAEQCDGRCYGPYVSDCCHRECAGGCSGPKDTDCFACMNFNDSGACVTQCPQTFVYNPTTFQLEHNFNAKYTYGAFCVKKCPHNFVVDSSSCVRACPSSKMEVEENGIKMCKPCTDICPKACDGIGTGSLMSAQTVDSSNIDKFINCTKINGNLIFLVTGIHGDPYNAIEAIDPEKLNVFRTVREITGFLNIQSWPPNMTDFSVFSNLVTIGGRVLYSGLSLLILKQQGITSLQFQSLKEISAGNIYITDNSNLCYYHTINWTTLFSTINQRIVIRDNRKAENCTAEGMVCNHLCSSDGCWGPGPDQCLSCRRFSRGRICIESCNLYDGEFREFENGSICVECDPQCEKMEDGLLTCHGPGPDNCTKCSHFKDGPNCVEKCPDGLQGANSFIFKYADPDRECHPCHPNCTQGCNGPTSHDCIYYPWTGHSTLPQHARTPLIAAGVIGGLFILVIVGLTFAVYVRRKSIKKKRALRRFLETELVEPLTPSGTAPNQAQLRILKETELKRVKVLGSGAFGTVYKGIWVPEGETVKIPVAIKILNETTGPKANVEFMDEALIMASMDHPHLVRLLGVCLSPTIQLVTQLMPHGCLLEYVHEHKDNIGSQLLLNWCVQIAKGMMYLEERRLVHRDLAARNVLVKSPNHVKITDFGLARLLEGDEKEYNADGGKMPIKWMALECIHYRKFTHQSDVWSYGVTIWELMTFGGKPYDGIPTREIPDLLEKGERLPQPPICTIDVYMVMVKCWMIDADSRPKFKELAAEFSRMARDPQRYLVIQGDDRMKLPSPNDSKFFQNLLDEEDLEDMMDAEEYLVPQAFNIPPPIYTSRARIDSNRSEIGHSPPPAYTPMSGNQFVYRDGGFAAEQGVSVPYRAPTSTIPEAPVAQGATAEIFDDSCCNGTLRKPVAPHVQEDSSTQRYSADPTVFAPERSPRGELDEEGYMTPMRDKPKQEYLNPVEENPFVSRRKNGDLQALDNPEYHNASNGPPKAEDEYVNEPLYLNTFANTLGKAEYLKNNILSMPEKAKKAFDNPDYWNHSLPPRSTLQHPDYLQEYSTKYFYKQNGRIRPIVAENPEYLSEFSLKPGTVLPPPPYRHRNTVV
Experiment [9] has the same target. The following applies: at 10 µM.
Experiment [10] concerns the target Focal adhesion kinase 1 (Homo sapiens) (UniProt Q05397). The following applies: at 1 µM.

This passage reports residual activity results from ChEMBL document CHEMBL2218924, “A broad activity screen in support of a chemogenomic map for kinase signalling research and drug discovery” (Biochem J, 2013).

By residual activity is commonly meant the signal under treatment as a percentage of the control signal.

Sequence of Focal adhesion kinase 1 (Homo sapiens) (Q05397 2-1052 limits assumed): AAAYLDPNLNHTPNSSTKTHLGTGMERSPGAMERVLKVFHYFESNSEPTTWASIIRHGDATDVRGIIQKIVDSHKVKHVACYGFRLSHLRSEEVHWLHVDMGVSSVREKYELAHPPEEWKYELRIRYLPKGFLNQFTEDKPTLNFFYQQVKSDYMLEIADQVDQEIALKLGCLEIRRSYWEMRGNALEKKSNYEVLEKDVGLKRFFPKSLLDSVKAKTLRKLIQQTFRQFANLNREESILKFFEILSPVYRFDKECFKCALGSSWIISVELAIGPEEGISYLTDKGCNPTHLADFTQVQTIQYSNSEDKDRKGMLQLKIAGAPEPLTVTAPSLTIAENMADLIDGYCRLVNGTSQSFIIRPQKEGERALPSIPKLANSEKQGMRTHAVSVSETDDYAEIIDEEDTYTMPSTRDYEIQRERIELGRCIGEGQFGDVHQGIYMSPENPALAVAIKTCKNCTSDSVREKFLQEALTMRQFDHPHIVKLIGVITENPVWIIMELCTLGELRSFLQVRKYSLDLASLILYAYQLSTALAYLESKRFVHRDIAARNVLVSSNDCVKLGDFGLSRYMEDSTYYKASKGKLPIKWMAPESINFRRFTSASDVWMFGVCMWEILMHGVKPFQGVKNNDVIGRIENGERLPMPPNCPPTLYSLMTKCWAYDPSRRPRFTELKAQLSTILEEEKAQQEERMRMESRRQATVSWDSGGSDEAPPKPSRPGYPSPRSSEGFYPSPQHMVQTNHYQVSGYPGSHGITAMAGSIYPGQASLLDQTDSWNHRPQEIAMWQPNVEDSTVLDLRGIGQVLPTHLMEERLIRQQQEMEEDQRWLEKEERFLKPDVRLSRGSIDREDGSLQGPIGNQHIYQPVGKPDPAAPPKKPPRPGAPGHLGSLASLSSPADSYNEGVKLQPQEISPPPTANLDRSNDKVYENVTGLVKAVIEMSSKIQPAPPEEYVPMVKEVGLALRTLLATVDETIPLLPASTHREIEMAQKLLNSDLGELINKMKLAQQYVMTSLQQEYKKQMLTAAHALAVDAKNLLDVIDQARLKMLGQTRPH

`COc1cccc(-c2cc(=O)c3ccccc3o2)c1N`: the residual activity in experiment [1] was 100%; in [2], 118%; in [3], 132%; in experiment [4] it was 107% (inactive); in [5], 112%; in experiment [6] it was 94%. In addition, the residual activity in experiment [7] amounted to 109%; in experiment [8], 90%; in experiment [9] it was 93%; in [10], 115%.
